Bioassay records from PubChem BioAssay.
SARS PLP yeast – blocks SARS-CoV papain-like protease in a yeast assay | hit rate 0.19% among 330,000 | Potency, µM (highest dose often 32.9 µM), actives largely listed as activators | S. cerevisiae expressing SARS-CoV PLpro, growth rescue; calls by dose curve; also: nearly all actives have a fitted effect of over 55% in size
MARV entry inh – Marburg virus entry inhibition; AID 540276; hit rate 1.8% among 300,000; Marburg virus pseudotyped entry inhibition, cell reporter; Potency, µM (top dose mostly 37.8 µM), most hits filed as inhibitors; calls by dose curve; tested in HEK293 cells
FMDV antiviral – foot and mouth disease virus antiviral activity | FMDV antiviral cell-based qHTS | Potency, µM (highest dose often 57.9 µM), usual class: inhibitors | hit rate 1.2% among 410,000 | AID 1159524; calls by dose curve; tested in HEK293T cells; also: read-out not given here; nearly all actives have a fitted effect of over 45% in size
HCMV inh – human cytomegalovirus inhibition. HFF cells, HCMV-luciferase reporter, 72 h; stronger effect = lower value. activity change, negative = inhibition, % at 57.5 µM. hit rate 4.5% among 410,000; in the data active = activity change below about -60%; inconclusive = no clear call, values can overlap the other calls; inactive = above about -39%
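Steps: HFFs plated, 16 h 37C; compounds added; HCMV-luciferase added to MOI 1 PFU/cell; 72 h 37C; OneGlo reagent, 5 min room temperature; luminescence read, normalized to controls.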
HCV inh – HCV inhibition; Huh7.5.1 HCVcc-Cre infection, luciferase reporter, 44 h; Potency, µM (series often up to 41.8 µM), actives largely listed as inhibitors; hit rate 3.4% among 340,000; AID 651820; active = well fitted inhibition curve with a large enough effect; inconclusive = small, poorly fitted or top-dose-only effect, or another doubt; inactive = no such curve, though single readings can be large or run the other way
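Reporter virus HCVcc-Cre (~0.5 moi) infects cells exposed to compound; seeding density 1,000 cells/well with 4 h settling beforehand. Luminescence, 15 sec read, taken 44 h post-infection following a 15 min RT substrate incubation.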
LASV entry inh – inhibitors of Lassa virus binding or cell entry; Lassa virus pseudotype entry inhibition, cell reporter; Potency, µM (titrated, usually from 37.9 µM), actives largely listed as inhibitors; hit rate 1.2% among 300,000; AID 540256; calls by dose curve; tested in HEK293 cells; also: nearly all actives have a fitted effect of over 50% in size
Each line names hits and unclear results; the compound was inactive in the other large screens; ! = not active in a repeat. Compounds with a hit are over-represented: about 8% of the library has one in this group of screens.

Cc1oc(-c2ccc(Cl)cc2)nc1CN1CCCC(C(=O)NCCCN2CCOCC2)C1 (centres undefined)	MARV entry inh inconclusive, HCMV inh inconclusive, HCV inh 6.3µM, LASV entry inh inconclusive
COCCCNC(=O)CSc1c2c(nc3ccc(Cl)cc13)CCCC2	MARV entry inh inconclusive, FMDV antiviral 28µM, HCV inh inconclusive, LASV entry inh inconclusive
CS(=O)(=O)n1nc(-c2ccco2)nc1NCc1ccccc1Cl	none (no result: SARS PLP yeast, HCV inh)
Cc1cc(NC(=O)CCl)nn1C	MARV entry inh 7.9µM, FMDV antiviral 35µM, HCMV inh inconclusive, HCV inh inconclusive, LASV entry inh inconclusive
CCOC(=O)N1CCN(C(=O)C2CC(=O)N(c3ccc(C)cc3)C2)CC1 (centres undefined)	none
O=c1[nH]c(SCc2ccc(Cl)cc2)nc2ccccc12	none (no result: MARV entry inh, LASV entry inh)
CC1Cc2ccccc2N1C(=O)Cn1c(=O)oc2cc(S(=O)(=O)NC3CCCC3)ccc21 (centres undefined)	none (no result: LASV entry inh)
CC(=O)N1CCc2cc(S(=O)(=O)N3c4ccccc4CC3C)ccc21 (centres undefined)	MARV entry inh inconclusive, HCMV inh -77, HCV inh inconclusive, LASV entry inh inconclusive (no result: FMDV antiviral)
Cc1ccc(NC(=O)c2nc(S(=O)(=O)Cc3ccc(F)cc3)ncc2Cl)cc1C	MARV entry inh inconclusive, FMDV antiviral 28µM, HCMV inh -98, LASV entry inh inconclusive (no result: SARS PLP yeast, HCV inh)
c1ccc2c(N3CCNCC3)nsc2c1	MARV entry inh inconclusive, HCMV inh -107, HCV inh inconclusive, LASV entry inh inconclusive
CC(C)(C)c1ccc(C(=O)CC(=O)c2cc(Cl)ccc2O)cc1	HCMV inh -83, HCV inh 11µM, LASV entry inh inconclusive
C[C@@H](CN1CCC[C@H]1CN1C(N)=NC[C@@H]1Cc1ccccc1)N1C[C@@H](Cc2ccccc2)N(CCc2ccc(Cl)c(Cl)c2)C1=N	none (no result: MARV entry inh, HCMV inh, LASV entry inh)
CCOC(=O)[C@]12Cc3ccccc3[C@H]1N(C)C(=O)c1cc(OC)ccc12	FMDV antiviral inconclusive, HCMV inh -97 (no result: SARS PLP yeast, MARV entry inh, HCV inh, LASV entry inh)
Cc1ccc(C(=O)CC(=O)c2cc(Cl)ccc2O)cc1	MARV entry inh inconclusive, HCMV inh inconclusive, HCV inh 13µM
Nc1[nH]c(C(=O)c2ccccc2)c(-c2cccc(C(F)(F)F)c2)c1C(=O)NCCc1c[nH]c2ccccc12	HCMV inh -72.3 (no result: SARS PLP yeast, MARV entry inh, FMDV antiviral, HCV inh, LASV entry inh)
CCC(C)Sc1cccc(-c2nc3ccc(Cl)cn3c2NCc2ccccc2)c1 (centres undefined)	none (no result: MARV entry inh, HCMV inh, LASV entry inh)
Cc1cccc[n+]1CC(=O)/C=C1\N(C)c2ccccc2C1(C)C	MARV entry inh inconclusive, FMDV antiviral inconclusive, HCMV inh -94.5, LASV entry inh inconclusive
CNC(=O)[C@@H]1C[C@@H](NCc2cccc(Oc3ccccc3)c2)CN1C(C)C	none (no result: SARS PLP yeast, MARV entry inh, HCMV inh, HCV inh, LASV entry inh)
O=C(CSc1nc(C2CCCCC2)nc2ccccc12)N1CCCC1	MARV entry inh inconclusive, HCMV inh -101, LASV entry inh inconclusive
COc1ccc(C(=O)NC(=S)N2CCN(C)CC2)cc1Br	none (no result: MARV entry inh, LASV entry inh)
COc1ccc(CNC(=O)CCc2cn(Cc3cc(C)ccc3C)c3ccccc23)cc1OC	none (no result: SARS PLP yeast, MARV entry inh, HCV inh)
CCC(C)Sc1cccc(-c2nc3ccc(C)cn3c2NCc2ccccc2)c1 (centres undefined)	FMDV antiviral 31.6µM! (no result: MARV entry inh, LASV entry inh)
O=C(c1ccccc1)N1CCc2cc(CNS(=O)(=O)c3ccccc3Cl)ccc21	FMDV antiviral inconclusive, HCMV inh -78, LASV entry inh inconclusive (no result: SARS PLP yeast, MARV entry inh, HCV inh)
C=CCOC(=O)N[C@H](c1ccc2ccccc2c1)[C@H](C)C=CCC(=O)OC	LASV entry inh inconclusive (no result: SARS PLP yeast, FMDV antiviral, HCMV inh, HCV inh)
Cc1ccc(Cl)cc1Nc1nc(-c2sc(NC(=O)c3ccco3)nc2C)cs1	HCMV inh inconclusive, HCV inh 8.9µM (no result: MARV entry inh, LASV entry inh)
O=C(c1cnccn1)N1CC(=O)N2[C@@H](CO)[C@H](c3ccc(Br)cc3)[C@@H]2C1	none (no result: SARS PLP yeast, MARV entry inh, FMDV antiviral, HCV inh, LASV entry inh)
c1ccc(-c2noc(-c3ccc4ccccc4c3)n2)nc1	MARV entry inh 1.6µM, FMDV antiviral 4µM, HCV inh inconclusive, LASV entry inh 0.29µM (no result: HCMV inh)
COC(=O)CC(=O)O[C@H]1C=C[C@@H](NC(=O)OC(C)(C)C)C1	HCV inh 32µM (no result: SARS PLP yeast, MARV entry inh, LASV entry inh)
CCn1c(=O)c([N+](=O)[O-])c(NCCCn2ccnc2)c2ccccc21	HCMV inh -64.5
Cc1cc(NC(=O)c2cc(-c3cccc(Cl)c3)on2)nn1Cc1ccc(Cl)cc1	FMDV antiviral inconclusive, HCMV inh -80 (no result: SARS PLP yeast, HCV inh)
CCOc1cc(CNCCc2ccc(S(N)(=O)=O)cc2)ccc1OCc1ccccc1	MARV entry inh 6.51µM, FMDV antiviral inconclusive, HCMV inh inconclusive, HCV inh 12.6µM, LASV entry inh inconclusive
c1ccc(N=NC2=NN(c3ccccc3)CS2)cc1	none (no result: SARS PLP yeast, MARV entry inh, HCV inh, LASV entry inh)
Cc1nc(NC(=O)c2ccccc2)sc1-c1csc(Nc2ccc(Cl)cc2Cl)n1	none (no result: FMDV antiviral, HCMV inh, HCV inh, LASV entry inh)
CCCCc1c(-c2ccccc2OC)ncn1CCc1ccc(Cl)cc1	FMDV antiviral inconclusive (no result: SARS PLP yeast, MARV entry inh, HCV inh, LASV entry inh)
COc1ccccc1Nc1cc(C)nc2nc(-c3ccccc3)nn12	HCMV inh -86.2 (no result: SARS PLP yeast, MARV entry inh, HCV inh)
CC1CN(CCC(=O)NC(c2cccnc2)C(F)(F)F)Cc2cc(Cl)ccc2O1 (centres undefined)	none (no result: SARS PLP yeast, MARV entry inh, HCMV inh, HCV inh, LASV entry inh)
CCCCCCCCCCCCCCCC[n+]1cccc2ccccc21	MARV entry inh inconclusive, FMDV antiviral inconclusive, HCMV inh -98, HCV inh 4.5µM, LASV entry inh 7.9µM
CC(C)=CCC/C(C)=C/CO/N=C1\C[C@@H](O)[C@@H](O)[C@@H]2[C@@H]3C(=O)N(Cc4ccccc4)C(=O)[C@@H]3CC[C@H]12	none (no result: SARS PLP yeast, FMDV antiviral, HCMV inh, HCV inh, LASV entry inh)
N#C/C(=C\c1coc2ccc(O)cc2c1=O)C(=O)Nc1nc2ccccc2s1	FMDV antiviral inconclusive, HCMV inh -73, HCV inh inconclusive (no result: MARV entry inh, LASV entry inh)
CCOC(=O)C1(Cc2ccc(Cl)cc2)CCN(Cc2ccon2)CC1	HCMV inh -66 (no result: MARV entry inh, LASV entry inh)
COc1ccc(CCNC(=O)c2oc(=O)c3ccccc3c2-c2ccccc2)cc1OC	FMDV antiviral inconclusive (no result: SARS PLP yeast, MARV entry inh, HCV inh)
O=C(NC1CCCCC1)C(c1cccs1)N(C(=O)c1ccccn1)c1ccccc1 (centres undefined)	none
CCOc1ccc(C(=O)Nc2cccc([N+](=O)[O-])c2)cc1Br	MARV entry inh inconclusive, HCV inh 7.1µM
COc1nc(N(C)S(=O)(=O)c2ccc(C)cc2)nc(C)c1Cl	HCMV inh -61, HCV inh inconclusive
O=C(c1ccccc1)N1CCc2cc(CNS(=O)(=O)c3ccc(Cl)s3)ccc21	HCMV inh -70 (no result: SARS PLP yeast, MARV entry inh, HCV inh)
Cc1ccc(CSc2nc3ccccc3cc2C=O)cc1	MARV entry inh inconclusive, FMDV antiviral inconclusive, HCMV inh -97.0, HCV inh inconclusive, LASV entry inh inconclusive
O=C(NC1CCCCC1)NC12CC3CC(CC(C3)C1)C2	none
